Measured values from PMC7862700, “An all-to-all approach to the identification of sequence-specific readers for epigenetic DNA modifications on cytosine”.

What was measured:
Experiment in all cases: DAPPL (digital affinity profiling via proximity ligation, sequencing); 10 mM Tris-HCl pH 7.5, 50 mM NaCl, 1 mM DTT, 4% glycerol, room temperature, 30 min; GST-TFs on glutathione beads, 16-mer random dsDNA library, 0.1% formaldehyde crosslink after washing; high values mean tight binding
Conditions in all cases: protein: recombinant; tags: N-terminal GST; dsDNA, one strand shown
FLI1 = biological target: T1, FLI1 (Homo sapiens, UniProt Q01543 1-452)
T1 sequence: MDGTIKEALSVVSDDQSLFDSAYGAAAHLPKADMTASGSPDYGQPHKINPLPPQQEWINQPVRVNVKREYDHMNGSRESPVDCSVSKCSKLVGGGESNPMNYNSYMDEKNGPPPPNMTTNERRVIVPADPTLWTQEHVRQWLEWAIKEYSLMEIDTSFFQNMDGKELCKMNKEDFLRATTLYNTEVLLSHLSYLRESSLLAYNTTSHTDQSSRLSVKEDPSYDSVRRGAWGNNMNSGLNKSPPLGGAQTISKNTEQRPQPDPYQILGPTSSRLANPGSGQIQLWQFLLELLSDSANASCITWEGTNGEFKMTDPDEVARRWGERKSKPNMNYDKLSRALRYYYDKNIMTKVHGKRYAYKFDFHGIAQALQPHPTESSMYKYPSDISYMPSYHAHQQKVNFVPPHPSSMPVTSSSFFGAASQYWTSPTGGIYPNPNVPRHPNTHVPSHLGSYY
In short: (§1)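 Human transcription factors were made in yeast as GST fusions, captured on glutathione beads and barcoded with DNA. With a tag-only sample included, the pool was incubated with 200 nmole of a random double-stranded 16-mer DNA library in Tris/NaCl/DTT/glycerol buffer at room temperature for 30 min, then crosslinked with 0.1% formaldehyde after washing, ligated by proximity, amplified and sequenced. For binding signal, each hexamer's read frequency for a factor is divided by its frequency for the tag-only sample.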

ELK1 = biological target: T2, ELK1 (Homo sapiens, UniProt P19419 1-428)
T2 sequence: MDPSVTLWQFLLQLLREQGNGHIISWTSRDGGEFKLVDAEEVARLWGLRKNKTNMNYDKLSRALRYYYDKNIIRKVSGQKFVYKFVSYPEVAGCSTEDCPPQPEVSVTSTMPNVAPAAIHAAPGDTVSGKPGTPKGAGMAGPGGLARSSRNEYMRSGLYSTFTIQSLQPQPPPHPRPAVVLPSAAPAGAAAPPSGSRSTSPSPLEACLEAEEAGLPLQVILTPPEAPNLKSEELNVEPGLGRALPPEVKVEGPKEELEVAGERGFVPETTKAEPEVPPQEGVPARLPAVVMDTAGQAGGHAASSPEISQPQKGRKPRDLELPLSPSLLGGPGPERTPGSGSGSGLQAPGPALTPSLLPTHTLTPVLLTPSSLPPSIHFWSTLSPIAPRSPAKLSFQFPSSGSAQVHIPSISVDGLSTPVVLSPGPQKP
In short: as §1

ERG = biological target: T3, ERG (Homo sapiens, UniProt P11308 1-479)
T3 sequence: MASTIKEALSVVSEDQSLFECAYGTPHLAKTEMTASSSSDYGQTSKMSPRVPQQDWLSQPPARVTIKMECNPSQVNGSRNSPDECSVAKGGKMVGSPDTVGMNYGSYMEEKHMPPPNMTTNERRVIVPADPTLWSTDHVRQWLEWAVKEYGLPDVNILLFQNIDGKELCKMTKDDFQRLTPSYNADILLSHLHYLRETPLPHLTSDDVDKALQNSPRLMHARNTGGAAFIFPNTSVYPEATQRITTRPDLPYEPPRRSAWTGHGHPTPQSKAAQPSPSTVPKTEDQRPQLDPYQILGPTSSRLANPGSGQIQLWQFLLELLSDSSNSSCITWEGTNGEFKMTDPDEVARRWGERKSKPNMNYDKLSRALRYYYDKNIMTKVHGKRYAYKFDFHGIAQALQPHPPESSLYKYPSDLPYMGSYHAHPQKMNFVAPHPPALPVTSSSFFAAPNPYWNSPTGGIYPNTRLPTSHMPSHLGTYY
In short: as §1

ELF1 = ELF1 (Homo sapiens, UniProt P32519 1-619)
ELF1, sequence (P32519 whole entry): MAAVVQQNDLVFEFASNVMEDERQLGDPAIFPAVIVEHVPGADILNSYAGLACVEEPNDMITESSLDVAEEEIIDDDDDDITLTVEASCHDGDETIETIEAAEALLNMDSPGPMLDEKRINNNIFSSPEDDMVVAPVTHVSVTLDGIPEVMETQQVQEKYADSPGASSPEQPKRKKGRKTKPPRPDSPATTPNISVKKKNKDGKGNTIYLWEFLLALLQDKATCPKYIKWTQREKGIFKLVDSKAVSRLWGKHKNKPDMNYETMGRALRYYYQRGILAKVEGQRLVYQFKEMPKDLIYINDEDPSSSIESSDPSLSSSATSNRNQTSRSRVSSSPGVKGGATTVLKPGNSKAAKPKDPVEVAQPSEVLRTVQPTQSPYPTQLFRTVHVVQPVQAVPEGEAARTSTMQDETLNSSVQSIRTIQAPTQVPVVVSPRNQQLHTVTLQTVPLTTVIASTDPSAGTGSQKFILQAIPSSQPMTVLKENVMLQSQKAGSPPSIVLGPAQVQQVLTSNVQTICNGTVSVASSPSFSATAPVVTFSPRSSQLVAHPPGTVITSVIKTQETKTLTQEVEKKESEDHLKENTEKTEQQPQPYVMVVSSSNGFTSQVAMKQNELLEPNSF
In short: as §1

EHF = biological target: T4, EHF (Homo sapiens, UniProt Q9NZC4 1-300)
T4 sequence: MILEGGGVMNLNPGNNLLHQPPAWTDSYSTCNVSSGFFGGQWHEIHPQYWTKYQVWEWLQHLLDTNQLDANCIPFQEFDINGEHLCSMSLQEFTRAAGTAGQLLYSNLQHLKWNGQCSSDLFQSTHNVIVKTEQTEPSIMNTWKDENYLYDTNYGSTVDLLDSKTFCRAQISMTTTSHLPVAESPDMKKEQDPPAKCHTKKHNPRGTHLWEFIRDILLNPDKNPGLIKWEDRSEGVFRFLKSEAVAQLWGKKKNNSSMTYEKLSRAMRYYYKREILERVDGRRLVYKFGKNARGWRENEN
In short: as §1

SPI1 = SPI1 (Homo sapiens, UniProt P17947 1-270)
In short: as §1

SPIB = SPIB (Homo sapiens, UniProt Q01892 1-262)
SPIB, sequence (Q01892 whole entry): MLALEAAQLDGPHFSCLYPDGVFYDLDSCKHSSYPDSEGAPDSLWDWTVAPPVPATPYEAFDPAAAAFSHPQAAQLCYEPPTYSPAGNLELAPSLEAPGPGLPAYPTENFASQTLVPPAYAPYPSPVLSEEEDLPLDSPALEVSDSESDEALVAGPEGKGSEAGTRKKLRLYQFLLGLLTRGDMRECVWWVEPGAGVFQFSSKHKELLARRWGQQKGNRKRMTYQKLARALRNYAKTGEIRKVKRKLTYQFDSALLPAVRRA
In short: as §1

ELK3 = biological target: T5, ELK3 (Homo sapiens, UniProt P41970 1-407)
T5 sequence: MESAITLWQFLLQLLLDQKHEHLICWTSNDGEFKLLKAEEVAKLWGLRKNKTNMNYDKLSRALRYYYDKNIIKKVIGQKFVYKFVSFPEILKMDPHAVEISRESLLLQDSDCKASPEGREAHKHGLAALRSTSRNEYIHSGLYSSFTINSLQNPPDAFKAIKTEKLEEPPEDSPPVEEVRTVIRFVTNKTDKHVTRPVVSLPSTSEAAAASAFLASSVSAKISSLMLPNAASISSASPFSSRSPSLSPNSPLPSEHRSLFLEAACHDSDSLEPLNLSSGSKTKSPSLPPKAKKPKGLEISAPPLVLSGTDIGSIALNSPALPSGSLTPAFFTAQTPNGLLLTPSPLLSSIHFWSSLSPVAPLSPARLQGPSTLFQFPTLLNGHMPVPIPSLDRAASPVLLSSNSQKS
In short: as §1

FEV = biological target: T6, FEV (Homo sapiens, UniProt Q99581 1-238)
T6 sequence: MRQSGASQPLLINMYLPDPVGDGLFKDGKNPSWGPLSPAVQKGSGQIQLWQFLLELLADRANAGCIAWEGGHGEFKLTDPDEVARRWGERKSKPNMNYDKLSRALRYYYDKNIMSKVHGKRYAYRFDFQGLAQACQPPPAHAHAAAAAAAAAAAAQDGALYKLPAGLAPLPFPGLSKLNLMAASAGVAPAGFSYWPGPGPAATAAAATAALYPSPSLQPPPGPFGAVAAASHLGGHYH
In short: as §1

ETV5 = ETV5 (Homo sapiens, UniProt P41161 1-510)
ETV5, sequence (P41161 whole entry): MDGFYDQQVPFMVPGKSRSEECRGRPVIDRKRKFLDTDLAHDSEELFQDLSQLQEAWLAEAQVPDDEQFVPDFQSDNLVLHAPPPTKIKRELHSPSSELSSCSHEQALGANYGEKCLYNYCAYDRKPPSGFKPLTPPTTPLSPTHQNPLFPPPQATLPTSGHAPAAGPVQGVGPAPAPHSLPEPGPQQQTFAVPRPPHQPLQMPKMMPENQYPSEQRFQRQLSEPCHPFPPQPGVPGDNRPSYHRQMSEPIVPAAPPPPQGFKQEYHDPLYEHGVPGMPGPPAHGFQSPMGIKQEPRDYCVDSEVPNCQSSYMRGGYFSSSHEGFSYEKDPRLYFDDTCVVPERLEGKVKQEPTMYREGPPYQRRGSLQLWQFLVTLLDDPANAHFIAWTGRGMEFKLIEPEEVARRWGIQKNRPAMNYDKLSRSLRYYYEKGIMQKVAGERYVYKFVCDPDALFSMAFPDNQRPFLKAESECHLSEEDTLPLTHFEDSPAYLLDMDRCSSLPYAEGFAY
In short: as §1

SPIC = biological target: T7, SPIC (Homo sapiens, UniProt Q8N5J4 1-248)
T7 sequence: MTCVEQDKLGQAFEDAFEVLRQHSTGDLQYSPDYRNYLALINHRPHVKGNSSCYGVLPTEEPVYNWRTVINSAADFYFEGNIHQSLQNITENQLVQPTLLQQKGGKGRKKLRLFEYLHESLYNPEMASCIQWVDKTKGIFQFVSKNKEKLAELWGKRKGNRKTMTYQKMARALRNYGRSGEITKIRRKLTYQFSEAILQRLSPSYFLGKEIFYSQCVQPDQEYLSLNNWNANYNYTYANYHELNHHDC
In short: as §1

ELF4 = ELF4 (Homo sapiens, UniProt Q99607 1-663)
ELF4, sequence (Q99607 whole entry): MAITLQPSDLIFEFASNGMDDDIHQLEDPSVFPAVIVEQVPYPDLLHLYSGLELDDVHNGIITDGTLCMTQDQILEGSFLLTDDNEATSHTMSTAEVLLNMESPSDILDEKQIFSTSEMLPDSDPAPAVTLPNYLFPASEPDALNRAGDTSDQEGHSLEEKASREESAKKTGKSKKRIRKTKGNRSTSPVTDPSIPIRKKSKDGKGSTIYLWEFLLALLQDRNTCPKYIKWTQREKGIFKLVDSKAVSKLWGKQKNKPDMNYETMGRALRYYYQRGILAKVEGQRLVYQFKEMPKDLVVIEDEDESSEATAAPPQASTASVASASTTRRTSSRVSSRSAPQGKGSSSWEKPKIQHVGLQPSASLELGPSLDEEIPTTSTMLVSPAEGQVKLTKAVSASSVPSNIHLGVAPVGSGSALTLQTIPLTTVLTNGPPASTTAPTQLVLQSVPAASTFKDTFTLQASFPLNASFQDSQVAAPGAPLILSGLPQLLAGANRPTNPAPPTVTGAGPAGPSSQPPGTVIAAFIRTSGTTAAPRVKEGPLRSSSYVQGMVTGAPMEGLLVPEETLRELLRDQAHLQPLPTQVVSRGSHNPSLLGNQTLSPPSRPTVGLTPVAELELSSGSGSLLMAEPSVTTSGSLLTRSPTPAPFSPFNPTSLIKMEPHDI
In short: as §1

ELK4 = biological target: T8, ELK4 (Homo sapiens, UniProt P28324-2 1-405)
T8 sequence: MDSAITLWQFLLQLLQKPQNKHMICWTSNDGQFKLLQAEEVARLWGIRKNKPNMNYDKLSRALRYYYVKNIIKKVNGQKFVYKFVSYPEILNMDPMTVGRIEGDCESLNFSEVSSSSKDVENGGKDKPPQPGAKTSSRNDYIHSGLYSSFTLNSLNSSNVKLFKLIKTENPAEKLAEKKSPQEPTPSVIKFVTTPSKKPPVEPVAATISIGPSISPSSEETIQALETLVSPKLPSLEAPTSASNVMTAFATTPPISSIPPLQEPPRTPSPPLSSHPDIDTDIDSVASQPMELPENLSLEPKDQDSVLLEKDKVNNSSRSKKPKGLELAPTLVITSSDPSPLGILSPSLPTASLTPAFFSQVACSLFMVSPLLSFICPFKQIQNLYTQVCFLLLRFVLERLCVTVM
In short: as §1

ETV2 = biological target: T9, ETV2 (Homo sapiens, UniProt O00321 1-342)
T9 sequence: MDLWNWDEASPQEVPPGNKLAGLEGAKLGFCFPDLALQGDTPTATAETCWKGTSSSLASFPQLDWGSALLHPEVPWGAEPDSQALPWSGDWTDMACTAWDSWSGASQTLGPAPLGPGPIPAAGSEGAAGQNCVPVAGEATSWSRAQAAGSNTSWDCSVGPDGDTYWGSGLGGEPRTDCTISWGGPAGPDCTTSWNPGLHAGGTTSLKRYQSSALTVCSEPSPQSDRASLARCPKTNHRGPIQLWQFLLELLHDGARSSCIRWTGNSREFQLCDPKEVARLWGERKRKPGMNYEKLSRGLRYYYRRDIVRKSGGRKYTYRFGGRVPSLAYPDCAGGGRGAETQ
In short: as §1

ELF3 = biological target: T10, ELF3 (Homo sapiens, UniProt P78545 1-371)
T10 sequence: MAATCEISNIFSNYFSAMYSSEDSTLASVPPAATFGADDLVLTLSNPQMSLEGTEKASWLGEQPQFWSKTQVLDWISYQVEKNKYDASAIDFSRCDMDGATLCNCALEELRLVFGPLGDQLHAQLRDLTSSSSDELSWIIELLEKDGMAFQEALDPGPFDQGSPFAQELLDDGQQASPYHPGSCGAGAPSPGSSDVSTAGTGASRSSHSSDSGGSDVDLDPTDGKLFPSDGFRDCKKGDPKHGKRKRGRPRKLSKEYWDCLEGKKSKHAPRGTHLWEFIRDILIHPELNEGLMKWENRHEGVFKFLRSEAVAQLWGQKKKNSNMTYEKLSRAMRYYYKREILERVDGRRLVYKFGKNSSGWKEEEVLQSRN
In short: as §1

ETV1 = ETV1 (Homo sapiens, UniProt P50549 1-477)
ETV1, sequence (P50549 whole entry): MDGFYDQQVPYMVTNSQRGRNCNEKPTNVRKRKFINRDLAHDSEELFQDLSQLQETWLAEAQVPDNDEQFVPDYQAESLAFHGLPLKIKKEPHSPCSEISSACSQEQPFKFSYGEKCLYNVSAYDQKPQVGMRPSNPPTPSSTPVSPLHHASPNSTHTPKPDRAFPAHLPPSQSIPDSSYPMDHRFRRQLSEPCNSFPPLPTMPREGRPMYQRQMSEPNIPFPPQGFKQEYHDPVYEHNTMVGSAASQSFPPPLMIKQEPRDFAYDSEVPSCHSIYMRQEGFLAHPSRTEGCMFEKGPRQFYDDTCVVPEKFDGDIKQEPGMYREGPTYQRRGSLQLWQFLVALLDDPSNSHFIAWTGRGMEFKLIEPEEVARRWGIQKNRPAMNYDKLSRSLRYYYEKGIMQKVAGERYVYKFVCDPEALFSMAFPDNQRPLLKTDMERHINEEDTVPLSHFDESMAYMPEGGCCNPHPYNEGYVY
In short: as §1

GABPA = biological target: T11, GABPA (Homo sapiens, UniProt Q06546 1-454)
T11 sequence: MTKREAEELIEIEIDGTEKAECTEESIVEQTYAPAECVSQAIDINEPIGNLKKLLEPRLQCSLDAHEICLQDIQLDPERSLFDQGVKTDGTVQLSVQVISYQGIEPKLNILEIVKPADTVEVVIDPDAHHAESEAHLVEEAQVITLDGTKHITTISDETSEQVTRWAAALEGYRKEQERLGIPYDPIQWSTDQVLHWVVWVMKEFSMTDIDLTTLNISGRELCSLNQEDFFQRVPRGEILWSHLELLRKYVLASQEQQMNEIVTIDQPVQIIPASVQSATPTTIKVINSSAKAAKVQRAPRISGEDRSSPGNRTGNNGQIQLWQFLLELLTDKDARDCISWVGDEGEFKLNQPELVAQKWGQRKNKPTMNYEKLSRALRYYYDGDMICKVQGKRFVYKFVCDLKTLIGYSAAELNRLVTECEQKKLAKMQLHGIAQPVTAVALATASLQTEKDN
In short: as §1

Sequence	binding signal (FLI1)	binding signal (ELK1)	binding signal (ERG)	binding signal (ELF1)	binding signal (EHF)	binding signal (SPI1)	binding signal (SPIB)	binding signal (ELK3)	binding signal (FEV)	binding signal (ETV5)	binding signal (SPIC)	binding signal (ELF4)	binding signal (ELK4)	binding signal (ETV2)	binding signal (ELF3)	binding signal (ETV1)	binding signal (GABPA)
CCGCGC	1.12 fold enrichment (6-mer frequency, TF over GST control)	1.16 fold enrichment (6-mer frequency, TF over GST control)	1.2 fold enrichment (6-mer frequency, TF over GST control)	1.18 fold enrichment (6-mer frequency, TF over GST control)	1.05 fold enrichment (6-mer frequency, TF over GST control)	1.14 fold enrichment (6-mer frequency, TF over GST control)	1.24 fold enrichment (6-mer frequency, TF over GST control)	1.24 fold enrichment (6-mer frequency, TF over GST control)	1.11 fold enrichment (6-mer frequency, TF over GST control)	1.21 fold enrichment (6-mer frequency, TF over GST control)	1.41 fold enrichment (6-mer frequency, TF over GST control)	1.07 fold enrichment (6-mer frequency, TF over GST control)	1.35 fold enrichment (6-mer frequency, TF over GST control)	1.29 fold enrichment (6-mer frequency, TF over GST control)	1.01 fold enrichment (6-mer frequency, TF over GST control)	1.06 fold enrichment (6-mer frequency, TF over GST control)	–
TAGGTC	1.06 fold enrichment (6-mer frequency, TF over GST control)	1.03 fold enrichment (6-mer frequency, TF over GST control)	1.03 fold enrichment (6-mer frequency, TF over GST control)	1.01 fold enrichment (6-mer frequency, TF over GST control)	–	–	1.01 fold enrichment (6-mer frequency, TF over GST control)	1.08 fold enrichment (6-mer frequency, TF over GST control)	–	1.06 fold enrichment (6-mer frequency, TF over GST control)	1.11 fold enrichment (6-mer frequency, TF over GST control)	1.02 fold enrichment (6-mer frequency, TF over GST control)	1.11 fold enrichment (6-mer frequency, TF over GST control)	1.14 fold enrichment (6-mer frequency, TF over GST control)	1.06 fold enrichment (6-mer frequency, TF over GST control)	1.01 fold enrichment (6-mer frequency, TF over GST control)	1.1 fold enrichment (6-mer frequency, TF over GST control)
CTGCAG	1.13 fold enrichment (6-mer frequency, TF over GST control)	1.1 fold enrichment (6-mer frequency, TF over GST control)	–	1.08 fold enrichment (6-mer frequency, TF over GST control)	1.18 fold enrichment (6-mer frequency, TF over GST control)	1.14 fold enrichment (6-mer frequency, TF over GST control)	1.08 fold enrichment (6-mer frequency, TF over GST control)	1.05 fold enrichment (6-mer frequency, TF over GST control)	1.1 fold enrichment (6-mer frequency, TF over GST control)	1.11 fold enrichment (6-mer frequency, TF over GST control)	1.37 fold enrichment (6-mer frequency, TF over GST control)	1.17 fold enrichment (6-mer frequency, TF over GST control)	1.26 fold enrichment (6-mer frequency, TF over GST control)	1.3 fold enrichment (6-mer frequency, TF over GST control)	1.02 fold enrichment (6-mer frequency, TF over GST control)	–	1.16 fold enrichment (6-mer frequency, TF over GST control)
